An excerpt weighted towards active compounds, which were near 10% of everything screened.
G9a block – inhibitors of human histone lysine methyltransferase G9a; Q96KQ7; G9a H3K9 monomethylation, AlphaScreen, 2 h; Potency, µM (doses to about 102 µM), for the others: at the top dose activity, negative = inhibition, usual class: inhibitors; 8.8% of 350,000 active; AID 504332; further: on the % scale 0 is the no-effect control and ±100 the full control effect; nearly all actives have a fitted effect of over 75% in size
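Quantitative HTS format: methyltransferase activity on a biotin-tagged H3K9 peptide is measured by AlphaScreen, using a rabbit anti-monomethyl-H3K9 antibody with streptavidin donor and anti-IgG acceptor beads. Final levels are 20 nM enzyme, 500 nM peptide, 20 uM SAM; 2 h RT.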
HP1b binding inh – inhibitors of HP1-beta chromodomain binding to methylated histone tails. Potency, µM (highest dose often 114 µM), for inactives: top-dose activity change, negative = inhibition, most hits filed as inhibitors. AlphaScreen HP1-beta / biotin-H3K9me3 peptide binding. 0.56% of 390,000 active. AID 540317; further: nearly all actives have a fitted effect of over 70% in size
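AlphaScreen: HP1-beta (50 nM) preformed 30 min with biotin-H3(1-18)K9me3 peptide (50 nM) in PBS pH 7.4, 0.01% Tween-20. Compound added for 30 min at RT, then streptavidin donor/nickel chelate acceptor beads (10 ug/mL) for 30 min.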
JMJD2A Tudor – inhibitors of human JMJD2A Tudor domain; AlphaScreen JMJD2A-Tudor / H3K4me3 peptide binding; 4.4% of 390,000 active; Potency, µM (titrated, usually from 114 µM), for inactives: at the highest dose activity change, negative = inhibition, usual class: inhibitors; AID 504339; further: on the % scale 0 is the no-effect control and ±100 the full control effect; nearly all actives have a fitted effect of over 50% in size
BAZ2B block – BAZ2B (human) inhibition. Q9UIF8. AlphaScreen BAZ2B-H3K14Ac peptide displacement. Potency, µM (highest dose often 114 µM), for inactives: at the highest dose activity change, negative = inhibition, usual class: inhibitors. 4.4% of 360,000 active. AID 504333; further: on the % scale 0 is the no-effect control and ±100 the full control effect; nearly all actives have a fitted effect of over 60% in size
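BAZ2B 50 nM plus b-H3(5-23)K14Ac 50 nM, PBS pH 7.4/0.01% Tween-20, 30 min RT; compound added (max 110 uM), 30 min RT; streptavidin donor/Ni-chelate acceptor beads 10 ug/mL final, 20 min dark; AlphaScreen read.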
GLS inh – inhibitors of human glutaminase (GLS); 0.21% of 410,000 active; O94925; GLS enzymatic activity, qHTS titration; AID 624170; Potency, µM (doses to about 45.5 µM), for inactives: at the top dose activity change, negative = inhibition, most hits filed as inhibitors; further: on the % scale 0 is the no-effect control and ±100 the full control effect
Target sequence (O94925 whole entry, looked up): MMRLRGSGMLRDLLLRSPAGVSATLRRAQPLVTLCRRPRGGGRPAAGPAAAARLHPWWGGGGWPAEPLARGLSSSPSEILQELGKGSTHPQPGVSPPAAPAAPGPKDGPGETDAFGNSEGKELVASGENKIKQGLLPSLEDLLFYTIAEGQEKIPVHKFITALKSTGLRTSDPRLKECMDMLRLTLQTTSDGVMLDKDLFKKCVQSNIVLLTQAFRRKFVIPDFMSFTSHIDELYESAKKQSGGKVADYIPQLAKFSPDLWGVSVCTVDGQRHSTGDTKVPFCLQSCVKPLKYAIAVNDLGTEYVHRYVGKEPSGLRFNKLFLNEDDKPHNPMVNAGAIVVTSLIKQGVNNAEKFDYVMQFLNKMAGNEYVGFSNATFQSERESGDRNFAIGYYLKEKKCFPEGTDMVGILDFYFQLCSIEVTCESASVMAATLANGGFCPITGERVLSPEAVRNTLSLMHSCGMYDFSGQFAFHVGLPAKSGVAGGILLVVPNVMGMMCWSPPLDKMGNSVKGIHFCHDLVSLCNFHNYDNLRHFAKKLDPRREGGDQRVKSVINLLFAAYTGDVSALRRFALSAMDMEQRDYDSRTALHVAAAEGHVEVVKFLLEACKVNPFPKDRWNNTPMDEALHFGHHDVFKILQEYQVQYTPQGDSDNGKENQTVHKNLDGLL
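Read-out is an Amplex red fluorescence increase coupled through glutamate oxidase and HRP, measured before and after 30 min room-temperature incubation. hKGA is in 45 mM KH2PO4 (pH 8.2) with 0.02% Tween-20; glutamine added as 1mM solution.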
An asterisk follows results filed as active; ? = inconclusive; . = not tested or not shown; ! = a repeat was not active; [ ] = dose if it differs, or a comment. The call rests on the fitted dose curve; in most records, active means well fitted curve in the direction sought with a large enough effect; inconclusive means small, poorly fitted or top-dose-only effect, or another doubt; inactive means no such curve, though single readings can be large; an effect the other way counts as inactive or inconclusive. Potency means the concentration at half of the fitted maximal effect.

SMILES	G9a block	HP1b binding inh	JMJD2A Tudor	BAZ2B block	GLS inh
Cc1cc(C(F)(F)F)nn1CC(=O)Nc1ccc2c(c1)OCO2	24.0%	20.8%	-19.7%	-13.0%	0.2%
O=c1c(O)c(-c2cccs2)oc2ccc(Cl)cc12	97.8%[59 µM]	76.5%	41.0%	75.5%	24.4%
C=CCn1c(-c2cc(OC)cc(OC)c2)n[nH]c1=S	?	26.1%	31.6µM*	12.9%	-3.8%
Cc1ccn2c(Nc3c(C)cccc3C)c(-c3ccsc3)nc2c1	10µM*	-20.0%	?	-36.0%	-7.6%
Cc1ccc(C)c(NC(=O)c2nnn(Cc3ccccc3C)c2N)c1	19.8%	6.0%	-13.5%	3.4%	-13.6%
COc1ccc(CN2CCN(Cc3ccco3)CC2)cc1OC	8.91µM*	?	20µM*	28.2µM*	-9.0%
CCOC(=O)C(C(=O)NCc1cccc(OC)c1)c1ncc(C(F)(F)F)cc1Cl (centres undefined)	7.7%	37.8%	-4.9%	2.3%	6.4%
Cc1[nH]c2ccccc2c1C(=O)CSc1nc2ccccc2[nH]1	48.3%[12.7 µM]	55.0%	-18.6%	-1.0%	0.6%
Cc1cccc(C)c1OCc1n[nH]c(=S)n1-c1ccccc1	2.51µM*	39.9%	?	-21.0%	-18.0%
CCc1ccc(C(=O)c2cnc3ccc(OC)cc3c2N2CCN(CC)CC2)cc1	39.8µM*	18.9%	-29.6%	50.1µM*	-3.9%
CC1=C(C(=O)N(C)C)CC(CC(=O)NCCCCc2ccccc2)C(=O)N1Cc1ccc(F)cc1 (centres undefined)	.	.	.	.	-3.8%
Cc1nc(NC(=O)C2CC2)sc1C(=O)Nc1ccc(Br)cc1	23.0%	28.4%	-11.8%	-1.0%	-1.4%
C/C(=N\NC(=O)CNc1cccc(C(F)(F)F)c1)c1ccc(Br)cc1	-43.1%[59 µM]	22.0%	2.1%	-7.9%	-4.9%
On1c(-c2ccccc2)nc2ccccc21	4.8%	5.4%	-10.7%	-1.2%	4.1%
Cc1ccccc1Nc1nc(N)nc(COC(=O)C2CCCCC2)n1	-22.6%[59 µM]	27.3%	-11.3%	-20.9%	-6.3%
COC(=O)C1CCCN1C(=O)C1CCCN1C(=O)CNC(=O)OCc1ccccc1 (centres undefined)	?	40.3%	15.6%	1.1%	-0.3%
Oc1ccc(-c2nc3ccccc3nc2-c2ccccc2)cc1	14.9%	54.1%	-20.5%	-5.5%	6.7%
Cc1ccc(S(=O)(=O)c2[nH]c(-c3ccccc3)nc2SCC(=O)O)cc1	?	42.4%	-17.9%	-20.6%	19.9%
Cc1ccc(N2CC(C(=O)Nc3nccs3)CC2=O)cc1Cl (centres undefined)	-22.3%[12.7 µM]	6.8%	4.2%	8.0%	-9.5%
c1cc(N2CCCC2)ccc1C(c1nnnn1C1CCCCC1)N1CCOCC1 (centres undefined)	10µM*	-17.8%	?	?	2.3%
N#C/C(=N\Nc1ccc(Cl)cc1)C(=O)c1ccsc1	.	?	?	25.1µM*	0.0%
COc1ccc(N2CCN(C3=CC(=O)N(c4cccc(Cl)c4)C3=O)CC2)cc1	?	?	?	11.2µM*	-6.8%
O=C(C1CC(c2ccc(F)cc2)=NO1)N1CCc2ccccc2C1 (centres undefined)	14.0%	26.5%	-21.8%	3.5%	4.8%
COC(=O)c1ccccc1CC1Cc2cc3c(cc2C1=O)CCC3 (centres undefined)	.	100.8%	61.8%	.	1.8%
COc1ccc(-c2nc3ccccc3o2)cc1NC(=O)c1ccc(-c2ccc(C)c(Cl)c2)o1	-4.2%[59 µM]	24.9%	-3.3%	2.3%	-0.1%
SMILES	G9a block	HP1b binding inh	JMJD2A Tudor	BAZ2B block	GLS inh
CC(=O)Nc1sc(N/N=C/c2ccc(C)cc2)nc1-c1ccc(C)cc1	?	?	44.7µM*	?	-13.4%
CCOc1cc(/C=N/O)ccc1OCC(=O)Nc1cccc(C)c1	30.3%	18.6%	-4.2%	19.0%	5.2%
COc1ccc(CCNC(=O)C2CCN(S(C)(=O)=O)CC2)cc1OC	8.2%[59 µM]	19.8%	-14.1%	3.9%	-1.6%
Cc1ccc(C(=O)Nc2cccc(C(=O)NCc3ccccc3)c2)cc1	27.0%[59 µM]	21.8%	-28.2%	-4.0%	4.0%
CCc1nc(Nc2ccc(N3CCN(C(C)=O)CC3)cc2)c2oc3ccccc3c2n1	?	-0.4%	?	50.1µM*	36.1%
CN(C)c1ccc(NC(=O)COC(=O)CNC(=O)c2cccs2)cc1	-9.6%[12.7 µM]	-1.1%	?	?	39.2%
CCC1CCCCN1CCCCOc1cccc(Cl)c1 (centres undefined)	-21.1%	?	17.8µM*	?	8.7%
OCCN1CCN(CCCN2c3ccccc3Sc3ccc(Cl)cc32)CC1	2.7%[12.7 µM]	-16.0%	?	?	-3.2%
Cc1cc(C(=O)Nc2ccccc2N2CCOCC2)c(C)o1	56.2µM*	8.7%	-8.3%	0.2%	8.9%
CCC(=O)N1CCN(c2ccc(NC(=O)COc3ccccc3Cl)cc2)CC1	15.8µM*	26.3%	-25.0%	-7.8%	20.9%
CCOc1cc(CNCc2ccc3c(c2)OCO3)ccc1OC	9.0%[59 µM]	46.2%	-11.3%	-26.1%	-13.3%
COc1cccc(-c2nc(NC3CCCC3)c3ccccc3n2)c1O	?	-16.3%	?	35.5µM*	18.3%
CCN(CC)CCN(CC(=O)N(C1CCCCC1)C1CCCCC1)C(=O)c1ccco1	44.7µM*	?	1.58µM*	50.1µM*	-8.8%
Cc1cc(C)n(CC(C)C(=O)O)n1 (centres undefined)	.	7.8%	-13.4%	79.4µM*	18.1%
CN1CCN(C(=O)c2ccc3c(=O)n(Cc4ccc(Cl)cc4)c(=S)[nH]c3c2)CC1	44.7µM*	24.9%	-32.5%	-20.0%	?
COc1cc(OC)c(NC(=O)C2=C(C)C(=O)OC23CCCCCC3)cc1Cl	-7.5%[59 µM]	8.7%	-21.5%	-19.5%	4.7%
Cc1nn(C(=O)COc2ccc(Cl)cc2)c(C)c1Sc1ccccc1	-21.4%[59 µM]	53.4%	9.3%	8.8%	-2.1%
COc1cc(-c2cc(C(=O)Nc3ccc(S(N)(=O)=O)cc3)c3ccccc3n2)cc(OC)c1OC	-47.1%	21.7%	-21.2%	16.4%	-4.0%
COc1cccc(CNC(=O)CSc2nc(=O)[nH]c3c2CCC3)c1	5.5%[59 µM]	26.0%	0.0%	-1.7%	5.6%
Cc1ccccc1C(=O)Nc1nnc(S(=O)(=O)N2CCCCCC2)s1	14.1µM*	?	39.8µM*!	22.4µM*!	11.2%
CCc1ccccc1-n1nnnc1SCC(=O)Nc1ccc(N2CCN(C)CC2)cc1	50.1µM*	49.7%	10.1%	?	45.4%
Cc1cccc(N2C(=O)/C(=C\c3ccc(C(=O)O)cc3)c3ccccc3C2=O)c1	44.7µM*	27.0%	-28.3%	?	-24.4%
Cc1cc(N)c2cc(NC(=O)/C=C/c3ccccc3Cl)ccc2n1	25.1µM*	-19.7%	63.1µM*	?	-3.5%
Nc1nonc1-n1nnc(C(=O)N/N=C/C2CC=CCC2)c1CSc1ccccc1 (centres undefined)	.	35.6%	-4.9%	0.5%	-19.4%
Cc1nnsc1C(=O)NNc1ccc(C(C)C)cc1	8.91µM*	5.5%	-11.7%	-13.7%	5.9%
COCCNC(=O)CNC(=S)N(Cc1ccccc1)Cc1cccnc1	18.7%[59 µM]	35.5%	5.6%	-2.7%	-0.9%
